The source of these data is ChEMBL document CHEMBL1961873, “Compounds: GSK PKIS; Assays: Nanosyn kinase panel” (2012).

Test [1] deals with Tyrosine-protein kinase Fer (Homo sapiens) (UniProt P16591). The settings on record: at 1 µM.
Test [2] has as its target Tyrosine-protein kinase Fes/Fps (Homo sapiens) (UniProt P07332). The conditions noted are these: at 0.1 µM.
The target is the same in test [3]. The conditions noted are these: at 1 µM.
Test [4] has as its target Fibroblast growth factor receptor 1 (Homo sapiens) (UniProt P11362). The settings on record: at 0.1 µM.
Test [5] shares this target. The settings on record: at 1 µM.
Test [6] has as its target Fibroblast growth factor receptor 2 (Homo sapiens) (UniProt P21802). The conditions noted are these: at 0.1 µM.
For test [7] the target is unchanged. The settings on record: at 1 µM.
For test [8], the target named is Fibroblast growth factor receptor 3 (Homo sapiens) (UniProt P22607). The conditions noted are these: at 0.1 µM.
Fibroblast growth factor receptor 3 (Homo sapiens), sequence (P22607 23-806 limits assumed): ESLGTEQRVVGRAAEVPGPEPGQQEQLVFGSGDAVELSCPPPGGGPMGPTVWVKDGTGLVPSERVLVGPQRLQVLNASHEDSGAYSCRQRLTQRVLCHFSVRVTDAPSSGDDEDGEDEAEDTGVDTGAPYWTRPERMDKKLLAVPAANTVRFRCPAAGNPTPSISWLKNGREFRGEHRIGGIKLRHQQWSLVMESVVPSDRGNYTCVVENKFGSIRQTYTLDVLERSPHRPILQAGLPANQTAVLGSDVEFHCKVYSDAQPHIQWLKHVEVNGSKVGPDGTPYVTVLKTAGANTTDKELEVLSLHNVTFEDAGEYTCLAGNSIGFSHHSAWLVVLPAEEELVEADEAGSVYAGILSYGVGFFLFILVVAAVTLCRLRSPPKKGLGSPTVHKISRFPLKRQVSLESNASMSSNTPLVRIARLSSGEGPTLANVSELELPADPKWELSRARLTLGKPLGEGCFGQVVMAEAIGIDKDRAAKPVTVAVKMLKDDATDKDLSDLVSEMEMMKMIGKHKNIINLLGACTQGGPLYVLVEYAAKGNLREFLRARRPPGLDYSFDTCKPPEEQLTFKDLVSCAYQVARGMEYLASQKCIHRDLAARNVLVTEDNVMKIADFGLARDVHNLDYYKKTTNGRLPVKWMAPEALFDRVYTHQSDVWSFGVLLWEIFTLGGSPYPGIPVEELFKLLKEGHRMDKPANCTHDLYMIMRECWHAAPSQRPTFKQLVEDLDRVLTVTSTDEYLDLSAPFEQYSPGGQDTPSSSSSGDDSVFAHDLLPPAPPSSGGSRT
For test [9] the target is unchanged. The settings on record: at 1 µM.
Test [10] deals with Fibroblast growth factor receptor 4 (Homo sapiens) (UniProt P22455). The conditions noted are these: at 0.1 µM.
Fibroblast growth factor receptor 4 (Homo sapiens), sequence (P22455 22-802 limits assumed): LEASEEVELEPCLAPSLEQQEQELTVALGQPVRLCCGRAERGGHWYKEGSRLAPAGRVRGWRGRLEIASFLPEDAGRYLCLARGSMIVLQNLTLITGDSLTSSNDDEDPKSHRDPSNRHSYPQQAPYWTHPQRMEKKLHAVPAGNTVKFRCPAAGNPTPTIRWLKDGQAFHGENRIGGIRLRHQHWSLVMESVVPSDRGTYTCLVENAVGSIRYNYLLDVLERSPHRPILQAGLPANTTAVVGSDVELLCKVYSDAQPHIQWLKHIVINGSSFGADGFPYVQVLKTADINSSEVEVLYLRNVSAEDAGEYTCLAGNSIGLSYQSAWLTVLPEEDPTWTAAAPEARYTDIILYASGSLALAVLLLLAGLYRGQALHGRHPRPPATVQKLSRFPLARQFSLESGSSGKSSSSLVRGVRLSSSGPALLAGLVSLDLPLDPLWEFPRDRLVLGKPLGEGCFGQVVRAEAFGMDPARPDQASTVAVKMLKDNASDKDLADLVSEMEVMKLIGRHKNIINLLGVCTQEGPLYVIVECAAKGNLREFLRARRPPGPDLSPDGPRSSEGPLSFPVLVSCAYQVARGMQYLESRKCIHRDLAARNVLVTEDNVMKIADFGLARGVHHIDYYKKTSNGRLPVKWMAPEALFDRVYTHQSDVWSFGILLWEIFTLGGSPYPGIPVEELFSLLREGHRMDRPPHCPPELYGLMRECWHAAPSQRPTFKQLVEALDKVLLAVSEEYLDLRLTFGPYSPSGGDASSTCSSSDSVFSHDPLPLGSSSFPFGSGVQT

Fibroblast growth factor receptor 2 (Homo sapiens), sequence (P21802 22-821 limits assumed): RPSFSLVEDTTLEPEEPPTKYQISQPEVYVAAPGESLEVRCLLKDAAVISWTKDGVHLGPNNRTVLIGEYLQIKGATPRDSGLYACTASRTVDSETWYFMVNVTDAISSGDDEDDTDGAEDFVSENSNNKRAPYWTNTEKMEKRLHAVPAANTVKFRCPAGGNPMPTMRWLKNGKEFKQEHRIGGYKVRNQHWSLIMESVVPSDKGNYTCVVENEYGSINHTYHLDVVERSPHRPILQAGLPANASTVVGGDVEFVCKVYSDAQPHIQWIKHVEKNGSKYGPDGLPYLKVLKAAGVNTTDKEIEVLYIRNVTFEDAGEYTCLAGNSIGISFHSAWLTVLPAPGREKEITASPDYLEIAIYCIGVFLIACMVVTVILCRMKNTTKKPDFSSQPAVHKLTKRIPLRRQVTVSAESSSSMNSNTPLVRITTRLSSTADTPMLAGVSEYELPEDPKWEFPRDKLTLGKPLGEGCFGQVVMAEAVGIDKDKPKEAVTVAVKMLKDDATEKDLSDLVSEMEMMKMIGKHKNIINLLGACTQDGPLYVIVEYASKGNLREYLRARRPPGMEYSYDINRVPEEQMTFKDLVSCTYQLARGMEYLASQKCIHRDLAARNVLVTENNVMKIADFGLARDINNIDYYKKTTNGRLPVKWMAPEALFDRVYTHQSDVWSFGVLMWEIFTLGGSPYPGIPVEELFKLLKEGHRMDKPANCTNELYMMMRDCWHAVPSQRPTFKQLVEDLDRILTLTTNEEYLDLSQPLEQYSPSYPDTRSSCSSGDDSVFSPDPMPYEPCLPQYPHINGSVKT
Fibroblast growth factor receptor 1 (Homo sapiens), sequence (P11362 22-822 limits assumed): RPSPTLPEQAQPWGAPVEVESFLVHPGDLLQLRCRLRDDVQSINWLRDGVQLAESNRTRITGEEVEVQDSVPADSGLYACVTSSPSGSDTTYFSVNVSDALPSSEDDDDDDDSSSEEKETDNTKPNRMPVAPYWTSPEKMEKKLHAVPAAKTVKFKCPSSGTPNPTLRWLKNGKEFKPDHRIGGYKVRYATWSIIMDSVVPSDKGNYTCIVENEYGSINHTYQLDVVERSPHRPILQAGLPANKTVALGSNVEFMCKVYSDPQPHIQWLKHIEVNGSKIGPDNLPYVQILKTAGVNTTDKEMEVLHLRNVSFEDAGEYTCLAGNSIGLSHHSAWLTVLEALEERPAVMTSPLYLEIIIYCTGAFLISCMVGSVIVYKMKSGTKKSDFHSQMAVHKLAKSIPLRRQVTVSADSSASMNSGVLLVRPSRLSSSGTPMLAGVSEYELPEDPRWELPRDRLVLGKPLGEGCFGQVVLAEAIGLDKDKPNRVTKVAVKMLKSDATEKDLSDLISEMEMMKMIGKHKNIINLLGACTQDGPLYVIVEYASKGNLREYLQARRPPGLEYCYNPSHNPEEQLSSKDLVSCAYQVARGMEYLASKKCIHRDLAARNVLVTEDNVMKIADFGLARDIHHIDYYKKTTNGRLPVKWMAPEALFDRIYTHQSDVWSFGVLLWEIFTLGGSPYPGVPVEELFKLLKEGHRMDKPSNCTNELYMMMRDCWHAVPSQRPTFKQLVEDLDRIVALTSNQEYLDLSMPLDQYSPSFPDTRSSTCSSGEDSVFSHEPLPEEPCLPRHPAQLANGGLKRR
Tyrosine-protein kinase Fes/Fps (Homo sapiens), sequence (P07332 whole entry): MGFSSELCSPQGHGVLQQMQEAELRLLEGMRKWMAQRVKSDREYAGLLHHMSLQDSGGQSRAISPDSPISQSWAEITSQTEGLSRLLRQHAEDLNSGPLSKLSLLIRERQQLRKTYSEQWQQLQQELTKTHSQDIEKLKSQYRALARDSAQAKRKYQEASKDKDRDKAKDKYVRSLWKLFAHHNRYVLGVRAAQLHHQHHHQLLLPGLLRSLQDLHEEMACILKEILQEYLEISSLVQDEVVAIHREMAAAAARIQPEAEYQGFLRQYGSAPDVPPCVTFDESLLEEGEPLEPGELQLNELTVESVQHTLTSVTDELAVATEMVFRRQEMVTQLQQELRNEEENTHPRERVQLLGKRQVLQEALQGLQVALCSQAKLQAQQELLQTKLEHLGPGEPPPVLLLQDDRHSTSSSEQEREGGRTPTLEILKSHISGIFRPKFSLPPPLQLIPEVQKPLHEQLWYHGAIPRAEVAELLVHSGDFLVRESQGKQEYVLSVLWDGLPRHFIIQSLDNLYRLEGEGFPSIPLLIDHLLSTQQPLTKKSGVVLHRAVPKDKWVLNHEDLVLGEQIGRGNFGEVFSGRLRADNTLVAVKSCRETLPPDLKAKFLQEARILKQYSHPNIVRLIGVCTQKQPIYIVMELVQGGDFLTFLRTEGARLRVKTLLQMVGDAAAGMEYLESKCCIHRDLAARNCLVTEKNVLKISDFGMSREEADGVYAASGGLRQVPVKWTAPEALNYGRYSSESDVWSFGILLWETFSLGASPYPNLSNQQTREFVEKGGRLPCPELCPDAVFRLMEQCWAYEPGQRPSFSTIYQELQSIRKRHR
Tyrosine-protein kinase Fer (Homo sapiens), sequence (P16591 whole entry, looked up): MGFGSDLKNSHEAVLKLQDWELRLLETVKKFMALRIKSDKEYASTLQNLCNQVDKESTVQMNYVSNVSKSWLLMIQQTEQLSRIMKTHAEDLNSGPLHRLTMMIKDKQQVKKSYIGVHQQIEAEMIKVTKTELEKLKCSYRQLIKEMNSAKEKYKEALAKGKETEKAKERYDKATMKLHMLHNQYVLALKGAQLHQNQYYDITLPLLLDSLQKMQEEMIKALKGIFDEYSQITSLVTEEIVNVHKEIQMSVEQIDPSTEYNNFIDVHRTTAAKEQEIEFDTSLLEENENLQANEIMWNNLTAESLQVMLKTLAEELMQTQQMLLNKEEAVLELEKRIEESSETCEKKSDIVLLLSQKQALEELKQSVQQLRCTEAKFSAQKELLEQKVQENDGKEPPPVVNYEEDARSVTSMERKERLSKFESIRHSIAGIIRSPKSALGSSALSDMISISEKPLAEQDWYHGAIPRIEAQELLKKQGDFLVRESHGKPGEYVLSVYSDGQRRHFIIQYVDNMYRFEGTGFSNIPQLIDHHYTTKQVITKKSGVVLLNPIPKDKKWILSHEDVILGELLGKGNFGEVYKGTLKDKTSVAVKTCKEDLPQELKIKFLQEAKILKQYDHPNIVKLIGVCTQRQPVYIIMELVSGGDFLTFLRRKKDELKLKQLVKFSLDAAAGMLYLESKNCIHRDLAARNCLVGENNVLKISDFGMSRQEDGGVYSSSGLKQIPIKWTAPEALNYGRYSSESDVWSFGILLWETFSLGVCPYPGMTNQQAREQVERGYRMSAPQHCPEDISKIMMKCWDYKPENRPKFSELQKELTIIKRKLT

`CCn1c(-c2nonc2N)nc2c(C#CC(C)(C)O)nc(OC[C@H](N)c3ccccc3)cc21`: the inhibition in test [1] was 7.41%; in test [2], 4.38%; in [3], 7.88%; in [4], 4.14%; in test [5] it was 2.91%; in test [6], 4.95%. Besides, the inhibition was 4.18% in test [7], 9.04% in test [8], 3.32% in test [9] and 3.89% in test [10].

For the molecule `Nc1ncc(-c2cccc(S(N)(=O)=O)c2)c2scc(-c3ccc(F)c(Cl)c3)c12`, the inhibition in test [1] is 30%; in [2], 4%; in test [3], 7.1%; in test [4], 2.01%; in test [5], 16.1%; in [6], 8.86%. Also, the inhibition in test [7] is 32.8%; in [8] it was 6.12%; in [9], 23.3%; in test [10], 2.27%.

In the case of `[O-][S+]1CCN(Cc2ccc(-c3ccc4ncnc(Nc5ccc(OCc6cccc(F)c6)c(Cl)c5)c4c3)o2)CC1`, the inhibition is 4.93% in test [1]; 5% in [2]; 4.91% in test [3]; 3.95% in test [4]; 9.17% in test [5]; 7.74% in test [6]. Further, the inhibition in test [7] worked out at 9.73%; in test [8], 8.06%; in [9] it was 7.32%; in test [10] it was 5.9%.

Consider `CCn1c(-c2nonc2N)nc2ccccc21`, for which the inhibition in [1] was found to be 8.61%; in test [2], 3.26%; in test [3] it was 2.57%; in test [4] it was 2.08%; in test [5], 2.29%; in [6], 0.75%. Besides, the inhibition in [7] amounted to 4.22%; in test [8], 2.45%; in test [9], 2.35%; in [10], 0.05%.

As for `CCc1nn2ncccc2c1-c1ccnc(NC2CC2)n1`, the inhibition in [1] came to 4.48%; in test [2], 1.57%; in test [3], 2.04%; in test [4], 1.58%; in [5] it was 7.38%; in test [6], 8.21%. In addition, the inhibition in [7] stood at 10.7%; in test [8] it was 6.71%; in test [9], 11%; in test [10], 4.64%.

Take `COC(=O)Nc1nc2ccc(Oc3ccc(NC(=O)Nc4cccc(Cl)c4)cc3)cc2[nH]1`: the inhibition in test [1] was 2.41%; in [2] it was 1.11%; in test [3], 0.57%; in test [4], 2.31%; in test [5] it was 9.33%; in test [6] it was 2.67%. Besides, the inhibition came to 2.53% in test [7], 2.97% in [8], 2.72% in test [9] and 0.5% in [10].

Regarding `CCn1c(-c2nonc2N)nc2c(C#CC(C)(C)O)ncc(OC3CCNCC3)c21`, the inhibition in [1] is 3.91%; in test [2], 2.9%; in [3], 5.88%; in test [4], 1.54%; in test [5] it was -4.66%; in test [6], 9.23%. For the same molecule, the inhibition in test [7] stood at 11.4%; in [8], 7.92%; in test [9], 2.73%; in [10], 6.43%.

Consider `c1ccc(-c2nc3n(c2-c2ccc4c(c2)OCO4)CCC3)nc1`, for which the inhibition in [1] was 1.9%; in test [2], 0.9%; in test [3] it was -0.41%; in test [4], 0.69%; in test [5], 2.51%; in [6], -0.68%. The inhibition in [7] was 1.92%; in test [8], 4.46%; in test [9] it was 1.25%; in test [10], -1.29%.

Regarding `COC(=O)c1sc(-n2cnc3cc(OC)c(OC)cc32)cc1OCc1ccccc1C(F)(F)F`, the inhibition in [1] worked out at 4.19%; in test [2] it was 3.47%; in test [3] it was 3.74%; in test [4] it was 3.22%; in [5], 12.9%; in test [6], 3.5%. Moreover, the inhibition in [7] is 23%; in test [8], 6.13%; in test [9], 13.9%; in test [10], -3.87%.

In the case of `O=S(=O)(CCNCc1ccc(-c2ccc3ncnc(Nc4ccc(OCc5cccc(F)c5)c(Cl)c4)c3c2)o1)c1ccccc1`, the inhibition in test [1] was 4.93%; in test [2], 4.42%; in test [3] it was 4.26%; in [4], 3.65%; in test [5], 8.42%; in test [6] it was 7.23%. Moreover, the inhibition was 11.6% in [7], 7.36% in [8], 6.93% in test [9] and -5.68% in test [10].

For the molecule `COc1cccc(-n2ncc3c(N/N=C/c4ccc(F)cc4)ncnc32)c1`, the inhibition was 4.95% in test [1]; 2.58% in test [2]; 3.42% in test [3]; 2.86% in [4]; -0.23% in test [5]; 6.26% in test [6]. Moreover, the inhibition in test [7] is 8.02%; in test [8], 6.59%; in [9] it was 6.78%; in [10] it was -0.12%.

`CCCN1CCC(c2ccc(Nc3nc(Nc4cc(F)ccc4C(N)=O)c4cc[nH]c4n3)c(OC)c2)CC1`: the inhibition in [1] came to 82.4%; in test [2], 62.5%; in [3], 80.5%; in test [4], 2.31%; in test [5], 2.41%; in [6] it was 3.25%. Further, the inhibition is 6.48% in [7], 3.99% in test [8], 1.74% in [9] and -5.38% in test [10].

In the case of `CNC(=O)c1cc(-c2ccc(F)cc2)cc(-c2ccc(S(=O)(=O)N3CCCC3)cc2)c1N`, the inhibition came out at 2.21% in [1]; 2.25% in [2]; 1.64% in test [3]; 3.72% in test [4]; 5.1% in test [5]; 9.77% in test [6]. For the same molecule, the inhibition in [7] was 5.71%; in [8], 4.56%; in test [9] it was 3.99%; in test [10], 2.78%.

Consider `Fc1cccc(COc2ccc(Nc3ncnc4sc(-c5ccco5)cc34)cc2Cl)c1`, for which the inhibition in [1] amounted to 3.22%; in [2] it was 3.4%; in [3] it was 2.89%; in [4], 1.73%; in test [5], 5.35%; in test [6] it was 4.08%. Besides, the inhibition is 8.41% in test [7], 5.53% in test [8], 5.9% in test [9] and 0.31% in [10].

As to `Fc1ccc(-c2nn3ncccc3c2-c2ccnc(Nc3ccc4c(c3)OCCO4)n2)cc1`, the inhibition in test [1] is 13.8%; in test [2], 3.45%; in test [3] it was 6.43%; in test [4], 4.68%; in [5] it was 15.9%; in [6], 5.02%. Moreover, the inhibition in [7] was 23.5%; in test [8] it was 4.66%; in [9] it was 13.5%; in test [10] it was -2%.

For `CN(C)CCOc1ccc(-c2nc(-c3ccncc3)c(-c3ccc4c(c3)CC/C4=N\O)[nH]2)cc1`, the inhibition in test [1] is 5.81%; in test [2] it was 2.16%; in test [3], 2.53%; in [4], 6.05%; in test [5], 2.14%; in test [6], 4.67%. The inhibition in [7] was 4.48%; in test [8] it was 5.89%; in test [9], 4.69%; in test [10], 0.23%.

With `COc1cc2ncn(-c3cc(OCc4ccccc4C(F)(F)F)c(C(=O)N(C)C)s3)c2cc1OC`, the inhibition is 3.02% in test [1]; 0.2% in test [2]; 0.64% in [3]; -1.23% in [4]; 10.3% in [5]; 2.76% in test [6]. The inhibition was 20.8% in test [7], 1.53% in test [8], 8.98% in test [9] and -1.7% in test [10].

For orientation: inhibition means the relative decrease from the control value, in per cent.
